# A selection: hits, their analogues and other compounds. The true share with any hit is near 7.8%.
# MITF inh: MITF inhibition. TRPM1 promoter luciferase, luminescence, 24 h. inhibition, % (no concentration beside the values). AID 2240. 37,000 compounds, 0.28% hits; in the data active = inhibition above about 85%; inconclusive = no clear call, values can overlap the other calls; inactive = below about 68%;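 also: human melanocyte line stably carrying TRPM1 promoter luciferase reporter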
# NOMO-1 viab: STK33 inhibitor candidate reducing NOMO-1 cell viability; NOMO-1 AML viability, CellTiter-Glo luminescence, 72 h; inhibition, % (concentration not given with the values); 37,000 compounds, 7.5% hits; AID 2330; in the data active = inhibition above about 80%; inconclusive = no clear call, values can overlap the other calls
# PD-1 reversal: activators reversing PD-1 mediated T-cell inhibition; primary human CD4 T cells, PD-L1 beads, CellTiter-Glo 96 h; activation, % (test concentration not listed); 29,000 tested, under 10 active; AID 2316; call rule not given here;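 also: 0% = median vehicle wells and 100% = positive control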
# Hedgehog inh: Sonic Hedgehog pathway inhibition; Shh-LIGHT2 Gli-luciferase reporter, 30 h; 22,000 compounds, 2.1% hits; inhibition, % (test concentration not listed); AID 2313;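 active = mean inhibition across valid replicates above about 65%, limit read from the data; inconclusive = mean under the limit, yet half or more replicates past it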;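 also: pathway switched on by Shh-conditioned medium diluted 1 in 25 in low serum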
# The depositor's hits bear a star; ? = inconclusive; · = not tested or not shown; ! = not active in a repeat.
SMILES,MITF inh,NOMO-1 viab,PD-1 reversal,Hedgehog inh
C[C@H](CO)N1C[C@H](C)[C@H](CN(C)Cc2ccc(C(=O)Nc3ccccc3N)cc2)Oc2ccc(NC(=O)CCN3CCOCC3)cc2CC1=O,1,138*,-4,·
C[C@@H]1CCCCO[C@@H](CN(C)Cc2ccc(C(F)(F)F)cc2)[C@@H](C)CN([C@H](C)CO)C(=O)c2cc(NC(=O)NC3CCCCC3)ccc2O1,32,?,-1,4
C[C@@H]1CN([C@@H](C)CO)C(=O)c2cc(NC(=O)Nc3ccc(C(F)(F)F)cc3)ccc2O[C@@H]1CN(C)CC1CCCCC1,-5,118*,-7,30
C[C@@H]1CN([C@H](C)CO)C(=O)c2cccc(NC(=O)Nc3ccccc3)c2O[C@@H]1CN(C)Cc1ccc(C(=O)O)cc1,-17,-18,·,-7
C[C@@H]1CCCCO[C@H](CN(C)CC2CCCCC2)[C@@H](C)CN([C@H](C)CO)C(=O)c2cc(NC(=O)Nc3ccc(C(F)(F)F)cc3)ccc2O1,-12,112*,-14,37
C[C@@H]1CN([C@H](C)CO)C(=O)Cc2cc(NC(=O)Nc3ccc(C(F)(F)F)cc3)ccc2O[C@@H]1CN(C)Cc1ccc(-c2ccccc2)cc1,5,114*,-1,8
Oc1c(C(Nc2cccnc2)c2ccc(Cl)cc2)ccc2cccnc12 (configuration not stated),39,120*,-14,·
CC(C)C1=CCC(C)/C(=C\c2ccc(Cl)cc2)C1=O (configuration not stated),-27,4,1,·
C[C@@H]1CN([C@H](C)CO)C(=O)c2cccc(NC(=O)Nc3ccc(C(F)(F)F)cc3)c2O[C@@H]1CN(C)C(=O)NC1CCCCC1,27,117*,-6,-53
C=C(C)[C@@H]1CC[C@]2(C(=O)O)CC[C@]3(C)[C@H](CCC4[C@]5(C)C(CC[C@]43C)[C@@](C)(CO)[C@@H](O)[C@@H]5C(=O)O)C12 (some centres not stated),-14,9,-1,-42
O=C(C/C(=C1/CCc2ccccc2C1=O)c1ccccc1)c1ccccc1,50,115*,-1,103*
COc1ccc(NC(=O)c2ccc(-c3ccc(-c4noc(C)n4)cc3C)cc2)cc1OCCN(C)C,-27,115*,·,?
C[C@H](CO)N1C[C@H](C)[C@H](CN(C)S(=O)(=O)c2ccc(Cl)cc2)Oc2c(NC(=O)Nc3ccccc3)cccc2C1=O,-1,42,·,117*
On1onc2c3cc(-c4ccccc4)nc3ccc21,41,115*,-3,99*
COc1ccc(S(=O)(=O)Nc2ccc3c(c2)CC(=O)N([C@@H](C)CO)C[C@@H](C)[C@@H](CN(C)Cc2ccc(Cl)c(Cl)c2)O3)cc1,9,107*,·,38
CNc1[nH]c(=S)nc2sc3c(c12)CCCC3,-34,8,0,-20
O=C(CC1(O)C(=O)N(Cc2ccccc2)c2ccccc21)c1cc2ccccc2oc1=O (configuration not stated),19,105*,0,·
CCOC(=O)c1sc(SC)c2c1CCCC21SCCS1,-1,17,-1,36
C[C@H](CO)N1C[C@H](C)[C@@H](CN(C)S(=O)(=O)c2cccs2)Oc2c(NC(=O)c3ccc(-c4nccs4)cc3)cccc2C1=O,-12,7,·,40
Cc1ccc(S(=O)(=O)Nc2ccc3c(c2)CC(=O)N([C@@H](C)CO)C[C@H](C)[C@H](CN(C)Cc2ccc(C(F)(F)F)cc2)O3)cc1,-4,112*,1,29
C[C@@H]1CN([C@@H](C)CO)C(=O)Cc2cc(NC(=O)Nc3ccc(F)cc3)ccc2O[C@@H]1CN(C)Cc1ccc(C(=O)Nc2ccccc2N)cc1,10,113*,1,·
COc1ccc(/C=C/C(=O)OC2CCCCC2)cc1,-79,95*,0,-56
O=C1NC(=O)C2(COC(c3ccccc3)OC2)S1 (configuration not stated),-7,25,0,-33
Cc1c(Cl)cccc1NC(=O)CN(c1cccc(F)c1)S(C)(=O)=O,9,17,0,·
C[C@@H]1CCCCO[C@H](CN(C)Cc2ccc(C(F)(F)F)cc2)[C@@H](C)CN([C@H](C)CO)C(=O)c2cc(NC(=O)Nc3ccc(F)cc3)ccc2O1,21,100*,0,·
SMILES,MITF inh,NOMO-1 viab,PD-1 reversal,Hedgehog inh
Cc1cc(C(=O)O)nn1-c1ccccc1,11,-9,1,-19
COc1cccc2cc(C(=O)NCc3ccccn3)c(=O)oc12,-94,4,4,·
COc1ccc(NC(=O)Nc2cccc3c2O[C@@H](CN(C)Cc2ccccc2)[C@H](C)CN([C@H](C)CO)C3=O)cc1,62,117*,-8,-14
S=C(NC1CCCCC1)C(=S)NC1CCCCC1,-45,34,0,-22
O=C(N=S1CCN(C(=O)c2ccc(Cl)cc2)CC1)c1ccc(Cl)cc1,6,18,-1,4
Cc1ccc(S(=O)(=O)Nc2ccc3c(c2)C(=O)N([C@H](C)CO)C[C@@H](C)[C@H](CN(C)Cc2ccc(Oc4ccccc4)cc2)O3)cc1,12,84*,-2,50
O=C(CCC1COc2ccccc2O1)Nc1ccc(NC(=O)c2ccccc2F)cc1 (configuration not stated),-19,-6,·,·
CC(C)Cn1c(=O)c2cc3c(=O)n(CC(C)C)c(=O)c3c(C(=O)c3ccc(Cl)cc3)c2c1=O,-5,28,1,-20
COc1ccc(/C=C2/C(=O)C(C(C)C)=CCC2C)cc1 (configuration not stated),-41,10,1,·
C=C1C(=O)O[C@@H]2/C=C(/C)CC/C=C(/C=O)C[C@@H](OC(=O)CC(C)C)C12 (some centres not stated),·,·,·,2
C[C@H]1CN([C@@H](C)CO)C(=O)c2cccc(NC(=O)C3CC3)c2O[C@H]1CN(C)S(=O)(=O)c1ccc(F)cc1,5,16,·,2
C=C1C(=O)O[C@@H]2/C=C(/COC(C)=O)CC/C=C(/CO)CC[C@@H]12,-31,117*,-3,-2
COc1ccc(NC(=O)Nc2cccc3c2O[C@@H](CN(C)Cc2ccc(C(F)(F)F)cc2)[C@H](C)CN([C@H](C)CO)C3=O)cc1,11,84*,-3,-8
Cc1cc2nc(-c3cccc(NC(=O)COc4ccc(Cl)cc4)c3C)oc2cc1C,?,27,·,·
CC1(C)CC[C@]2(C(=O)O[C@@H]3O[C@H](CO)[C@@H](O)[C@H](O)[C@H]3O)CC[C@]3(C)C(=CCC4[C@@]5(C)CC[C@H](OC6O[C@H](CO)[C@@H](O)[C@H](O[C@@H]7O[C@H](CO)[C@@H](O)[C@H](O)[C@H]7O)[C@H]6O)C(C)(C)C5CC[C@]43C)[C@@H]2C1 (some centres not stated),·,·,·,26
C=C1C(=O)O[C@@H]2C[C@H](C)[C@@]3(O)C[C@H](O)[C@@](C)(C[C@@H](OC(=O)C(C)C)[C@@H]12)O3,-11,119*,-14,17
COC(=O)C(C(CO)Cc1ccc(O)c(OC)c1)C(O)c1ccc(O)c(OC)c1 (configuration not stated),14,108*,-5,5
CC(=O)c1ccc(NC(=O)CNS(=O)(=O)c2ccc(C(C)(C)C)cc2)cc1,-5,49,-2,·
COc1ccc(CN(C)C[C@H]2Oc3ccc(NC(=O)Nc4ccc(OC)cc4)cc3CC(=O)N([C@@H](C)CO)C[C@H]2C)cc1,7,1,·,13
C[C@H](CO)N1C[C@H](C)[C@H](CN(C)S(=O)(=O)c2ccc(Cl)cc2)Oc2ccc(NC(=O)Nc3ccc4c(c3)OCO4)cc2CC1=O,27,126*,-2,43
Cc1ccc(-c2cc(C(F)F)n3ncc(C(=O)NCCCN4CCOCC4)c3n2)cc1,11,5,-6,·
C[C@@H]1CCCCO[C@H](CN(C)Cc2ccc(Cl)c(Cl)c2)[C@@H](C)CN([C@H](C)CO)C(=O)c2cc(NC(=O)CCCCCC(=O)Nc3ccccc3N)ccc2O1,13,126*,-1,·
CNCCC(Oc1ccc(C(F)(F)F)cc1)c1ccccc1 (configuration not stated),-2,119*!,3,0
O=C(Oc1c(CN2CCOCC2)cc(Cl)c2cccnc12)c1ccc(F)cc1,53,109*,·,·
COc1cc2ccc(=O)oc2c(CC=C(C)C)c1OC,-2,30,-3,-5

# Source: PubChem (Broad Institute)
